# High-throughput results from PubChem BioAssay.
# BRCA1 expr act – BRCA1 expression activation; MCF7-BRCA1-FFLuc reporter, luminescence, 48 h; response scale: scaled: vehicle 0%, 10 µM genistein 100%; Potency, µM (top dose mostly 46.1 µM), most hits filed as activators; 1.1% of 380,000 active; AID 624202; note: nearly all actives have a fitted effect of over 80% in size
#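 Compounds are tested at multiple concentrations on MCF7 BRCA1-luciferase reporter cells seeded at 2000 per well; after 48 h, a single luminescence end-point is taken and curves fitted to the normalized data.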
# GLP1R inv ag – acts as inverse agonist at human GLP-1 receptor. P43220. HEK293 GLP-1R CRE-luciferase, luminescence, 24 h; GLP-1R form is constitutively active. Potency, µM (series often up to 38.3 µM), usual class: inhibitors. 1.6% of 410,000 active. AID 624417; note: nearly all actives have a fitted effect of over 55% in size
# Target sequence (P43220 whole entry, looked up): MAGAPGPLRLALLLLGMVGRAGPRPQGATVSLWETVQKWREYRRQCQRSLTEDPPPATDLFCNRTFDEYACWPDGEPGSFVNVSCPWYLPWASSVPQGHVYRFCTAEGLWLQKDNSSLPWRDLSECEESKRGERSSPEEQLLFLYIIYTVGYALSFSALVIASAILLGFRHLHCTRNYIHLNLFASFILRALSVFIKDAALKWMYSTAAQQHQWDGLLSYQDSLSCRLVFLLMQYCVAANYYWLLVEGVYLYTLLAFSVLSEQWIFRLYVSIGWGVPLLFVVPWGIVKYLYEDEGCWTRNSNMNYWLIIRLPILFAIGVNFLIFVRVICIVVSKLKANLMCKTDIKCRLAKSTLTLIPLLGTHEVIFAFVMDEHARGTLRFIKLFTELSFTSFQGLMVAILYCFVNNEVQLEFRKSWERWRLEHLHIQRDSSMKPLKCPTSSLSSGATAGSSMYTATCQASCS
#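 Readout was luciferase luminescence, measured 12 min after detection reagent at room temperature. Beforehand, GLP-1R reporter HEK293 cells had sat 12 h, then received compounds for 24 hr at 37 deg C.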
# GLP1R cytotox – cytotoxic in the GLP-1 receptor inverse agonist counter-screen; 0.13% of 410,000 active; HEK293 cAMP-luciferase reporter cells, luminescence, 24 h; Potency, µM (top dose mostly 38.3 µM), actives largely listed as inhibitors;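 note: loss of luciferase light is scored as toxicity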
#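 MLSMR compounds, 24 hr on cells at 37 deg C/5% CO2; luminescence after luciferase reagent (12 min RT). Inhibition counted as the undesired cytotoxic outcome.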
# GLP1R ag – GLP-1 receptor (human) agonism | P43220 | HEK293 GLP-1R CRE-luciferase, luminescence, 4-6 h; cells express a hypersensitive GLP-1R form | Potency, µM (titrated, usually from 45.6 µM), usual class: activators | 0.007% of 380,000 active | AID 624172
# Numbers stand for hits; – = inactive; ? = inconclusive; · = no result shown; ! = not active in a repeat; [ ] = remark or other dose. The list is not random: actives were taken first. Their share in the collection is about 2.6%. Calls come from the whole dose curve; as a rule, active = well fitted curve in the direction sought with a large enough effect; inconclusive = small, poorly fitted or top-dose-only effect, or another doubt; inactive = no such curve, though single readings can be large; an effect the other way counts as inactive or inconclusive.
SMILES,BRCA1 expr act,GLP1R inv ag,GLP1R cytotox,GLP1R ag
CCOC(=O)CC(NC(=O)c1cc2cccc(OC)c2oc1=O)c1ccc(OC)cc1 (centres undefined),13µM,–,–,?
Cc1c(C(=O)N2CCOCC2)[nH]c2c1C(=O)CC(c1ccccc1Cl)C2 (centres undefined),–,?,5.6µM,–
CCOc1cc(-c2noc(-c3cccnc3)n2)ccc1OC,–,–,–,–
COC(=O)c1cn(CC(=O)NCc2ccco2)c2ccccc12,–,–,–,–
O=C(NCCn1cc(SCc2ccccc2)c2ccccc21)c1c(F)cccc1F,–,10µM,–,–
CCOc1ccc(C(=O)c2cn(CC(=O)Nc3ccc(OC)cc3)c3cc4c(cc3c2=O)OCO4)cc1,–,–,–,–
COc1ccc(NC(=O)Cn2c(=O)cc(C)c3c(C)nn(C)c32)cc1,–,–,–,–
O=C(CSc1nc2ccccc2o1)Nc1ccc(N2CCOCC2)cc1,?,–,–,–
CSc1cccc(NC(=S)N(CCCN2CCCC2)Cc2cccn2Cc2ccc(Cl)cc2)c1,–,3.55µM,11.2µM,–
COc1ccc(NC(=O)NCc2ccc3c(c2)OCO3)cc1,–,–,–,–
CN1C(=O)c2ccccc2Sc2ccc(NC(=O)COc3ccc(Cl)cc3)cc21,·,?,–,·
O=C(c1ccc2c(=O)n3c(nc2c1)CCCCC3)N1CCN(c2ccc(Cl)cc2)CC1,–,7.1µM,–,–
CCN(CC)CCNC(=S)NC(=O)c1cn(-c2ccccc2)nc1-c1ccc(OC)cc1,–,5µM,?,–
COc1ccc(NC(C)=O)cc1NC(=O)CSc1nnc(C2CCCCC2)n1N,–,–,–,–
Cc1c(NS(=O)(=O)c2ccc(Br)cc2)c(=O)n(-c2ccccc2)n1C,–,–,–,–
CCOc1ccc(S(=O)(=O)NC2CCCCC2C)cc1 (centres undefined),–,10µM,–,–
N#CC(C#N)=C(Nc1ccc(F)cc1)SCc1cccc(Br)c1,–,2µM,–,–
CCCS(=O)(=O)c1nc(S(=O)(=O)c2ccc(C)cc2)c(NC)s1,·,–,–,·
COc1ccc(CC(=O)NC(C)C2COc3ccccc3O2)cc1OC (centres undefined),–,–,–,–
NS(=O)(=O)c1ccc(CCNC(=O)c2cc(-c3ccc(Br)cc3)nc3ccccc23)cc1,–,?,11.2µM,–
CCOc1ccc(OCC)c(S(=O)(=O)NCCOC23CC4CC(CC(C4)C2)C3)c1,–,3.98µM,–,–
Clc1ccc2c(c1)C(N1CCNCC1)Cc1ccccc1S2 (centres undefined),–,8.9µM,–,–
Cc1nn(-c2ccccc2)c(Cl)c1C(=O)NC1CCCCC1,–,–[7.66 µM],–[7.66 µM],–
O=C1C(Cl)=C(NCCc2ccccc2)C(=O)N1CCc1ccccc1,7.94µM,–,–,–
COc1ccc(-c2nnn3c2nc(NCCc2ccc(OC)c(OC)c2)c2ccccc23)cc1,–,–,–,–
SMILES,BRCA1 expr act,GLP1R inv ag,GLP1R cytotox,GLP1R ag
CC1CCC2(CC1)NC(=O)N(Cc1cccc(C(F)(F)F)c1)C2=O (centres undefined),–,2.24µM,–,–
CN(C)c1cccc(N(C)C)c1CNC(=O)NC(=O)c1c(F)cccc1F,–,10µM,–,–
CC(C)C(=O)Nc1nnc(NC(=S)Nc2ccccc2)s1,10µM,–,?,–
Cc1ccc(C(=O)Nc2cccc(C(=O)NCc3ccccc3)c2)cc1,–,13µM,–,–
Cc1ccc(S(=O)(=O)N(CC(=O)Nc2cccnc2)c2cccc(Br)c2)cc1,–,4.47µM,–,–
CCOC(=O)C1=C(NC(=S)NC(=O)c2ccccc2)c2ccccc2CC1(C)CC (centres undefined),–,5µM,11µM,–
COc1ccc(Cl)cc1NC(=O)CN(C)CC(=O)Nc1ccccc1-c1ccccc1,–,?,?,–
CC(C)CN(C(=O)COC(=O)CSc1ccc(Br)cc1)C1CCS(=O)(=O)C1 (centres undefined),–,–,–,–
CCOC(=O)c1csc(NC(=O)c2ccc(OCC)cc2)n1,–,?,–,–
CCOC(=O)c1c(C)nc2sc(C(=O)Nc3ccc(C(C)=O)cc3)c(N)c2c1-c1ccc(OC)cc1,–,8.91µM,–,–
COc1ccc(NC(=O)/C=C/c2ccccc2)cn1,8.9µM,–,–,–
COc1ccc(Oc2cnc3ccccc3n2)cc1,11µM,?,–,–
CCO[C@@H]1OC(C(=O)N2CCN(Cc3ccc4c(c3)OCO4)CC2)=C[C@H](C2CCCCC2)[C@H]1CCCO,–,11.2µM,–,–
Cc1ccc(NC(=O)Nc2ccc3c(c2)OCO3)nc1,?,–,–,–
CC(C)c1cccc(C(C)C)c1NC(=O)CN(C)C1CCS(=O)(=O)C1 (centres undefined),–,–,–,–
CCCC(=O)Oc1c(Sc2ccc(Cl)cc2)c(C)nn1-c1ccccc1,·,?,–,·
COC(=O)CNC(c1ccccc1)c1cc(Br)ccc1NC(=O)c1cc(OC)c(OC)c(OC)c1 (centres undefined),·,?,–,·
COc1cc(CNC(=O)c2ccc3nc(Cc4ccccc4)oc3c2)cc(OC)c1OC,·,–,–,·
CCOC(=O)C(=O)N/N=C/c1ccc(F)cc1,–,–,–,–
Fc1ccccc1N1CCN(c2cnc3ccccc3n2)CC1,–,10µM,–,–
CCOC(=O)c1cccc(NC(=O)c2cn(-c3cccc(OC)c3)c(=O)c3ccccc23)c1,·,–,–,·
COc1ccc(S(=O)Cc2ccc(C(=O)N3CCN(c4cccc(C)c4C)CC3)o2)cc1 (centres undefined),–,7.1µM!,–,–
COc1ccc(NC(=O)C(c2ccccc2)N(C)C(=O)/C=C\c2ccc3c(c2)OCO3)cc1 (centres undefined),·,?,–,·
O=C(/C=C/c1ccc(Cl)cc1)NCc1cccs1,11.2µM,–,–,–
CCOc1ccc(CNCc2ccccc2Cl)cc1,?,–,–,–
SMILES,BRCA1 expr act,GLP1R inv ag,GLP1R cytotox,GLP1R ag
Cc1cccc(C)c1NC(=O)CN1CCCCCC1,·,·,·,–
Cn1nc([N+](=O)[O-])nc1N1CCOCC1,–,–,–,–
Cc1ccc(C)c(N(C(=O)c2nsc(Cl)c2Cl)C(C(=O)NC2CCCC2)c2ccc(O)cc2)c1 (centres undefined),–,5.62µM,–,–
O=C(NCCSc1ccccc1)c1ccccc1Cl,2.8µM,–,–,–
CCn1cc2nc(SCc3ccccc3F)n(Cc3ccc(C)cc3)c(=O)c2n1,–,–,–,·
CCc1nnc(SCC(=O)Nc2ccc(Cl)cc2F)c2cc3occc3n12,·,–,–,·
O=C(c1cc(-c2ccccc2)on1)N1CCCCCC1,1.78µM,–,–,–
O=C(NCCCN1CCOCC1)c1ccc(Sc2ccc(Br)cc2)c([N+](=O)[O-])c1,–,–,–,–
Cc1cccc(NC(=S)NCCc2ccccc2)n1,–,?,4µM,–
CC(C)n1ncc2c(C(=O)O)cc(C3CC3)nc21,–,–,–,–
CC(C)(C)c1ccc(/C=N/NC(=O)C2CCCC2)cc1,5.6µM,?,–,–
